# Measured values: PubChem BioAssay AID1688 (National Center for Advancing Translational Sciences (NCATS), 2009)
# In all, about 220,000 compounds went through this assay and about 2,400 (1.1%) were called active. Another 7% or so got no clear call; they are omitted. Only a selection was taken, and actives are over-represented in it overall. A number with no mark means an inactive call. The call rests on the fitted dose curve; in most records, active means well fitted inhibition curve with a large enough effect; inconclusive means small, poorly fitted or top-dose-only effect, or effect the other way; inactive means no such curve, though single readings can be large or run the other way.
# Test: qHTS Multiplex Assay to Identify Dual Action Probes in a Cell Model of Huntington: Aggregate Formation (GFP); further: nearly all actives have a fitted effect of over 60% in size
# Conditions: PC12 HttQ103-GFP aggregates, Acumen cytometry, 40 h; series mostly up to 9.22 µM; activity change, negative = inhibition: at the top concentration
# Source text: NIH Chemical Genomics Center [NCGC]
# NIH Molecular Libraries Probe Production centers Network [MLPCN]
# Assay Submitter (PI): Wei Zheng
# Huntington's disease is a neurodegenerative disorder caused by a trinucleotide repeat expansion in Exon 1 of the Huntingtin gene. The CAG trinucleotide encodes glutamine and polyglutamine expansions cause cell death in selective areas of the brain. Huntington polyglutamine repeats have the tendency to form aggregates which are observable in later stages of the disease. The exact nature of the aggregates, whether toxic, protective, or insignificant, is unclear.
# A stable PC12 cell line containing a gene fusion of Exon 1 of the Huntingtin gene linked to GFP under the control of the inducible ecdysone promoter were used as the cell-based model of Huntington Disease for high throughput screening. Exon 1 of the Huntingtin gene contained an expansion of 103 polyglutamines (Q103) which, when expressed, caused cell death and distinct, bright GFP aggregates. The amount of cell death and the size and intensity of GFP aggregates increased over time and induction level. The cell death were quantified with a measurement of ATP content in the cells. A maximal 40-50% of cell death was observed when the Huntington gene was induced in this cell line.
# We optimized this assay in a homogeneous 1536 well format. A quantitative high throughput screen (qHTS) was conducted on the PC12 cells which were induced to express the toxic fusion construct. Small molecules which reduced aggregate formation were identified bu using a laser scanning cytometer calibrated to detect the aggregates in cell lysates.
# PC12 cells stably containing a construct with an ecdysone inducible promoter expressing GFP fused to the exon 1 of HTTQ103 (Huntington protein which containing a 103 ployglutamine expansion) were used.
# NCGC Assay Protocol Summary:
# Sequence, Parameter, Description
# 1, Reagent, 5 uL 1500 cells/well 1536 TC treated White clear bottom plate
# 2, Compound, 23 nL Tebufenozide inducer (100 nM final) to all columns
# 3, Compound, 23 nL 40 uM to 0.5 nM Libraries
# 5, Reagent, 5 ul ATPLite cell death assay reagent
# 6, Detector, Aggregate quantitation by Acumen Explorer
# Media consisted of phenol red free DMEM + 5% equine serum (Hyclone # SH30072.03 ), 5% supplemented Bovine Calf Serum (Hyclone # SH30074.03 ), 1x pen/strep, no G418
# Acumen Explorer was used to quantitate GFP aggregates using the following criteria: […] laser excitation, 500-530 nm emission, the PMT was set at a voltage of 450 volts, and objects ranging in size of […] in size having a signal of 6 STDEV above background were collected.
# Control columns: 1 = DMSO, 2= 2 uM teb dilns (1:1), 4 = 100 nM Teb inducer. Sample columns received 100 nM Teb.
# On the % scale 0 is the no-effect control and ±100 the full control effect.
SMILES,Potency,"activity change, negative = inhibition"
O=C(c1ccccc1-c1ccccc1)N1CCOCC1,,1.58% [at 46.1 µM]
Cc1nc(CNS(=O)(=O)c2cc([N+](=O)[O-])ccc2C)cs1,,0.787%
CCOC(=O)CSc1nnc(NC(=O)c2cccc(S(=O)(=O)N3CCCCC3)c2)s1,,0.38% [at 46.1 µM]
CC(C)(C)c1cc(C(=O)N/N=C/c2ccc([N+](=O)[O-])s2)n[nH]1,,6.94%
COC(C(=O)Nc1ccc(C(C)=O)cc1)c1ccccc1 (stereo unspecified),,3.95% [at 46.1 µM]
C/C(=N\NC(=O)CNC(=O)C(c1ccccc1)c1ccccc1)c1ccc(C)cc1,12.6 µM (active),
Cc1[nH]n(-c2cccc(Cl)c2)c(=O)c1/C=N/n1c(C)nc2ccccc2c1=O,,-27.5% [at 46.1 µM]
O=C(CCCN1C(=O)/C(=C/c2ccco2)SC1=S)Nc1ccccc1,25.1 µM (active),
O=C(O)CSCC(=O)Nc1cccc(C(F)(F)F)c1,,13.9% [at 46.1 µM]
CC1Cc2ccccc2N1S(=O)(=O)c1ccc(Cl)nc1 (stereo unspecified),,5.35%
COCc1cc(=O)[nH]c(SC)n1,,-34.4%
Oc1ccc(Cl)c2c1CCC2,,3.24% [at 46.1 µM]
O=C1CCCC(O)=C1N=Nc1ccc(S(=O)(=O)N2CCOCC2)cc1,,-29.6%
Cc1ccc(C)c2c1cc(C)c1nnc(SCC(=O)Nc3cccc(C(=O)O)c3)n12,,-40.5%
O=C(CSc1n[nH]c(-c2cccnc2)n1)Nc1ccnc2ccccc12,,-14.5% [at 46.1 µM]
O=C(O)CC1=C(Nc2ccccc2)C(=O)N(c2ccccc2)C1c1ccc(Cl)cc1 (stereo unspecified),,16.1%
COc1ccc(S(=O)(=O)Nc2cccnc2)c(Cl)c1Cl,,1.71%
COc1ccc(-c2cc(C(=O)NCc3ccco3)no2)cc1OC,,10.5% [at 46.1 µM]
CCOC(=O)CN(C(=O)COc1nc(-c2ccccc2)cc(C)c1C#N)c1ccc(F)cc1,,-11%
CCOC(=O)N1CCN(C(=O)c2cc3c(-c4ccc(Cl)cc4)nn(C)c3s2)CC1,,5.53% [at 46.1 µM]
CCN(CC)S(=O)(=O)c1ccc(Cl)c(NC(=O)c2ccncc2)c1,,-14.4%
COc1cccc(-c2nnc(NC(=O)c3ccc(S(=O)(=O)N(CC(C)C)CC(C)C)cc3)o2)c1,5.01 µM (active),
CCCCNc1nc2c(c(=O)n(C)c(=O)n2C)n1Cc1cccc(OC)c1,7.08 µM (active),
Cc1ccc(NNC(=O)c2cccs2)cc1Cl,,19%

SMILES,Potency,"activity change, negative = inhibition"
CCC(C)N1C(=O)S/C(=C/c2ccc(Sc3nc4ccccc4[nH]3)o2)C1=O (stereo unspecified),10 µM (active),
CCc1ccc(N(CC)c2ncnc3nc[nH]c23)cc1,10 µM (active),
CN(CC(O)COc1ccc(S(=O)(=O)N2CCOCC2)cc1Cl)C1CCCCC1 (stereo unspecified),,-4.06%
CSc1nc(-c2ccccc2)nc(C(Cl)Cl)n1,11.2 µM (active),
Cc1nc(=O)c(-c2ccccc2)c(C)n1-c1ccc(Br)cc1,,8.99%
CC(=O)Nc1ccc(NC(=O)c2sc3nc4c(c(-c5ccc(C)cc5)c3c2N)CCC4)cc1,,16.4% [at 46.1 µM]
O=C(COc1ccccc1[N+](=O)[O-])N/N=C/c1ccc[nH]1,,27.9%
CCOC(=O)CSc1nc(C)c(Oc2ccc(Cl)cc2Cl)c(=O)[nH]1,,-4.52%
O=C1CC(Cc2ccc(Cl)cc2)C(=O)N1c1cc(Cl)ccn1 (stereo unspecified),,6.88%
COc1ccccc1N(C)S(=O)(=O)c1ccc(C(=O)NC2CCCCCC2)cc1,,21.4%
Cc1ccc(Cl)c(OCC(=O)NN2CCN(C)CC2)c1,,10.6%
CC(=O)Nc1ccc(/C=C/C(=O)c2ccccc2)cc1,,-17.7%
FC(F)(F)c1cccc(NC(=S)Nc2cccc(Cl)c2)c1,,-6.26% [at 46.1 µM]
CC(=O)COc1ccc2c(-c3ccccc3)cc(=O)oc2c1,,2.72% [at 46.1 µM]
O=C(CSc1ncn[nH]1)Nc1ccnc2ccccc12,11.2 µM (active),
CCOC(=O)N1CCN(C(=O)C2CCN(c3ncnc4c3sc3cccc(F)c34)CC2)CC1,10 µM (active),
COC(=O)c1ccc(CSc2ccccc2C)o1,,-0.648% [at 46.1 µM]
O=C(CCCN1C(=O)/C(=C\c2ccccc2)SC1=S)Nc1ccccc1O,,22.3%
COc1cccc(OC)c1C(=O)Nc1ccc(Cc2ccncc2)cc1,,9.12% [at 46.1 µM]
COc1cc(OC)c(OC)cc1/C=N/Nc1ncnc2c1[nH]c1ccc(C)cc12,,-13.5%
COCCN1C(=O)N[C@@H](c2ccccc2)C(C(=O)OC)=C1C,,17.3% [at 46.1 µM]
COc1ccc(NC(=S)Nc2ccccc2Cl)cn1,,7.84% [at 46.1 µM]
O=C(Nc1ccc2ccccc2c1)/C(=C/c1cccc(Br)c1)NC(=O)c1ccco1,,-8.13% [at 46.1 µM]
CC[n+]1c(C)n(-c2ccccc2)c2ccc(NC(C)=O)cc21,3.98 µM (active),

SMILES,Potency,"activity change, negative = inhibition"
N#C/C(=C/c1ccc(-c2ccccc2[N+](=O)[O-])o1)C(=O)NCCN1CCCCC1,,-12.2%
Cc1cc(N)n(-c2ccc(S(=O)(=O)N3CCCC3)cc2[N+](=O)[O-])n1,,-12.1%
CCOC(=O)c1ccc(N=C2SC(C(=O)NC)CC(=O)N2CCc2ccccc2)cc1 (stereo unspecified),,-13.4%
O=c1c([N+](=O)[O-])cc(C(F)(F)F)cn1Cc1cccc(Cl)c1,,14.6% [at 46.1 µM]
O=S(=O)(c1ccc(F)cc1)N1CC=C(c2ccccc2)CC1,,-11.9%
CCn1c(CN2C(=O)CSc3ccccc32)n[nH]c1=S,,-2.01%
COc1ccc(-n2c(C)cc(C(=O)CSc3nnc(-c4cccs4)o3)c2C)cc1,7.94 µM (active),
OCC(CO)NC1C[C@](O)(CO)[C@@H](O)[C@H](O)[C@H]1O (stereo partly specified),,-1.34% [at 46.1 µM]
O=C(CSc1nc(-c2ccco2)cc(C(F)(F)F)n1)NCc1cccs1,15.8 µM (active),
Cc1[nH]c2ccccc2c1C(=O)COC(=O)C(C)C,,3.18% [at 46.1 µM]
Cc1ccc2c(c1)c1ncn(CCC3=CCCCC3)c(=O)c1n2C,,-3.8% [at 46.1 µM]
CC1CCCCN1S(=O)(=O)c1ccc(S(=O)(=O)N(CC(=O)Nc2ccccc2)Cc2cccs2)cc1 (stereo unspecified),,-1.27% [at 46.1 µM]
Cc1onc(-c2ccccc2)c1C(=O)N1CCOCC1,,-8.31% [at 46.1 µM]
NS(=O)(=O)c1ccc(Nc2nc(-c3ccccc3)cs2)cc1,11.2 µM (active),
Cn1c(=O)n(C)c(=O)n(CC(=O)N2CCCCC2)c1=O,3.55 µM (active),
CC(C)OCCCNc1ncnc2c1[nH]c1ccc(F)cc12,2.24 µM (active),
COc1ccc(C(=O)Nc2ccc(S(=O)(=O)NC(C)C)cc2)cc1,,-3.78% [at 46.1 µM]
N/C(=N/O)c1cccn1Cc1ccccc1[N+](=O)[O-],,1.61% [at 46.1 µM]
COc1ccc(NC(=S)NCCNC(C)=O)cc1,,12.1% [at 46.1 µM]
O=[N+]([O-])C(=c1ccc2c(c1)N1C3=C(CCCC3)CC3CCCCC31N=2)[N+](=O)[O-] (stereo unspecified),,-2.2%
O=C(/C=C/Nc1ccc(S(=O)(=O)Nc2cnc3ccccc3n2)cc1)c1cccnc1,,-17.6%
CCOC(=O)c1c(NC(=O)NC(C)(C)C)sc2c1CCN(C)C2,,24.2%
CC(C)n1cnc2c(Nc3cccc(Cl)c3)nc(N(CCO)CCCO)nc21,,10.2%
